Laboratory results reported in ChEMBL document CHEMBL3433997, “St. Jude Leishmania screening dataset” (2016).

Legend:
Format in all cases: functional
[1] = target: Solute carrier family 2, facilitated glucose transporter member 1 (Homo sapiens) (UniProt P11166); experiment: ST_JUDE_LEISH: Cytotoxicity at 2uM final concentration against transgenic Leishmania Mexicana promastigotes LmGLUT1 that are glucose transport deficient and complemented with the human glucose transporter GLUT1. Activity is measured by DNA content using SYBR green in vitro
[2] = target: Hexose transporter 1 (Plasmodium falciparum) (UniProt O97467); experiment: ST_JUDE_LEISH: Cytotoxicity at 2uM final concentration against transgenic Leishmania Mexicana promastigotes LmPfHT that are glucose transport deficient and complemented with the Plasmodium falciparum hexose transporter. Activity is measured by DNA content using SYBR green in vitro
[3] = target: Glucose transporter (Leishmania mexicana) (UniProt O61059); experiment: ST_JUDE_LEISH: Cytotoxicity at 2uM final concentration against transgenic Leishmania Mexicana promastigotes LmGT2 that are glucose transport deficient and complemented with the L. Mexicana glucose transporter 2. Activity is measured by DNA content using SYBR green in vitro

Sequence of Solute carrier family 2, facilitated glucose transporter member 1 (Homo sapiens) (P11166 whole entry): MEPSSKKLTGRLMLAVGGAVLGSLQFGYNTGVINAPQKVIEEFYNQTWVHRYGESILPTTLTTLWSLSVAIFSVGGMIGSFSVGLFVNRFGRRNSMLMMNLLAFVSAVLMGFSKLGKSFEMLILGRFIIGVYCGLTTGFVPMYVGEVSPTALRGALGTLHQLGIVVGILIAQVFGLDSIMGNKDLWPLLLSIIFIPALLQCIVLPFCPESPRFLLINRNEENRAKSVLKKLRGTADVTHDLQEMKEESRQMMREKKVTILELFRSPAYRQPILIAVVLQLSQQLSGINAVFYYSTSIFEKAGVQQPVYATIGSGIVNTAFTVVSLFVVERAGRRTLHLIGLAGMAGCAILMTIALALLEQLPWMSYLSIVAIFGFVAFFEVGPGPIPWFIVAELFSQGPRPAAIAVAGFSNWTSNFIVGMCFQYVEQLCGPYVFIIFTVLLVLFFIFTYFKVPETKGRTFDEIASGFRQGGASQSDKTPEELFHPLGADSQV

Compound | inhibition [1] [%] | inhibition [2] [%] | inhibition [3] [%]
CS(=O)(=O)c1cccc(-c2ccc3oc(C(N)=O)c(NC(=O)c4cccs4)c3c2)c1 | 7.71 | 6.5 | 5.71
CCc1ccc(-c2nc3cc(NC(=O)c4ccc([N+](=O)[O-])o4)ccc3o2)cc1 | 1.01 | 2.33 | 0.78
CCn1c(Sc2ccc(C#N)c([N+](=O)[O-])c2)nnc1-c1ccc(Cl)cc1 | 3.57 | 3.08 | 1.39
Cc1cc(CN2CC[C@H](NC(=O)c3ccc(Cl)c(Cl)c3)C2)ccc1OC1CCN(C)C1 (stereo partly specified) | -0.24 | 0.72 | -0.09
COc1cc(-c2[nH]c(-c3ccc(OCCN(C)C)cc3)cc2-c2ccncc2)ccc1Cl | 1.46 | 1.55 | 1.76
O=C(Nc1cccc(-c2nn3ncccc3c2-c2ccnc(Nc3ccc(N4CCOCC4)cc3)n2)c1)c1c(F)cccc1F | 10.7 | 16.6 | 6.47
Cc1ccc(C)c(NC(=O)NC2CCN(c3ccnc(Nc4ccc(F)cc4)n3)C2)c1 (stereo unspecified) | -2.45 | -0.78 | -1.79
COc1ccc(NC(=O)Nc2ccc(-c3ccccc3)cc2Cl)cc1N1CCN(C)CC1 | 12 | 11.8 | 3.58
N#Cc1ccc(NC2(C(=O)N3CCN(c4cccc(Cl)c4)CC3)CC2)c2ccccc12 | 2.79 | 2.36 | 0.86
Cc1noc(C)c1-c1cccc(CNCc2cccc(-c3ccc(-c4nc5ccccc5[nH]4)cc3)c2)c1 | 0.58 | -1.28 | -1.53
CN1CCN(c2cc(NC(=O)c3ccc(-c4ccc(C#N)cc4)cc3)ccc2Cl)CC1 | 0.4 | -0.14 | 0.17
Cc1cc(N2CCN(C)CC2)nc2ccc(NC(=O)c3cccc(N(C)C)c3)cc12 | 7.09 | 7.99 | 10.2
O=C(Cc1ccccc1)NC(c1ccco1)c1cc(Cl)c2cccnc2c1O (stereo unspecified) | -0.34 | -0.27 | -0.18
COc1ccc(Nc2nccc(NCC(O)c3cccc(C(F)(F)F)c3)n2)cc1 (stereo unspecified) | 1.24 | 2.47 | -1.44
CCOc1ccc(C(Cc2ccccc2)NC(=O)c2cccnc2)cc1OCC (stereo unspecified) | 0.79 | -2.62 | -0.89
Cc1onc(-c2c(F)cccc2Cl)c1C(=O)Nc1ccccc1I | 2.35 | 2.24 | 2.12
Cc1nc(N)nc(N)c1OCc1cccc2c1ccc1ccccc12 | 3.53 | 6.28 | 2.84
